# Results reported in paper PMC11006913.
# Residue numbers refer to the chain shown, from its start.
# Tests used:
# Assay in all cases: PBM; 200 nM protein, PBS
# Conditions in all cases: dsDNA, one strand shown
# [1] = biological target: HOXB9 (Homo sapiens, UniProt P17482 171-250, T197M)
# [2] = biological target: HOXC9 (Homo sapiens, UniProt P31274 178-260, K195R)
# [3] = biological target: HOXA7 (Homo sapiens, UniProt P31268 116-202)
# [4] = biological target: HOXC10 (Homo sapiens, UniProt Q9NYD6 254-340)
# [5] = biological target: ALX4 (Homo sapiens, UniProt Q9H161 200-286)
# [6] = biological target: T1, PAX4 (Homo sapiens, UniProt O43316 9-242, R200K)
# T1 sequence: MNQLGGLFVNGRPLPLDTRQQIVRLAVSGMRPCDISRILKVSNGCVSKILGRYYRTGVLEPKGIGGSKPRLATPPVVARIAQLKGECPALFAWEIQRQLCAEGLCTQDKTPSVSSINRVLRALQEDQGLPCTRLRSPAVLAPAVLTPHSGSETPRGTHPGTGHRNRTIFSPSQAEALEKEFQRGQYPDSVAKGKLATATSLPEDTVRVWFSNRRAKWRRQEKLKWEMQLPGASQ
# [7] = biological target: PRRX1 (Homo sapiens, UniProt P54821 80-166, F113S)
# [8] = biological target: T2, PAX4 (Homo sapiens, UniProt O43316 9-242)
# T2 sequence: T1 sequence with K192R
# [9] = biological target: HOXB6 (Homo sapiens, UniProt P17509 132-218, K202E)
# [10] = biological target: ALX4 (Homo sapiens, UniProt Q9H161 200-286, Q225E)
# [11] = biological target: HOXA4 (Homo sapiens, UniProt Q00056 201-287, R217L)
# [12] = biological target: HOXB4 (Homo sapiens, UniProt P17483 148-234, V174I)
# [13] = biological target: ALX1 (Homo sapiens, UniProt Q15699 118-204, L144V)
# [14] = biological target: ALX3 (Homo sapiens, UniProt O95076 139-225, N203Q)
# [15] = biological target: HOXD13 (Homo sapiens, UniProt P35453 263-343, T313R)
# [16] = biological target: T3, PAX4 (Homo sapiens, UniProt O43316 9-242, R200Q)
# T3 sequence: T1 sequence with K192Q
# [17] = biological target: SHOX (Homo sapiens, UniProt O15266 103-189, R173C)
# [18] = biological target: HOXC9 (Homo sapiens, UniProt P31274 178-260, R193K)
# [19] = biological target: ALX1 (Homo sapiens, UniProt Q15699 118-204, L144R)
# [20] = biological target: T4, PAX4 (Homo sapiens, UniProt O43316 9-242, F177V)
# T4 sequence: T1 sequence with F169V, K192R
# [21] = biological target: HOXC10 (Homo sapiens, UniProt Q9NYD6 254-340, K271E)
# [22] = biological target: ALX3 (Homo sapiens, UniProt O95076 139-225)
# [23] = biological target: T5, PAX4 (Homo sapiens, UniProt O43316 9-242, F177Y)
# T5 sequence: T1 sequence with F169Y, K192R
# [24] = biological target: HESX1 (Homo sapiens, UniProt Q9UBX0 95-180, R109Q)
# [25] = biological target: ALX3 (Homo sapiens, UniProt O95076 139-225, L168Q)
# [26] = biological target: HESX1 (Homo sapiens, UniProt Q9UBX0 95-180, P111T)
# [27] = biological target: HOXB9 (Homo sapiens, UniProt P17482 171-250, R186Q)
# [28] = biological target: HOXC9 (Homo sapiens, UniProt P31274 178-260, R222W)
# [29] = biological target: ALX3 (Homo sapiens, UniProt O95076 139-225, L168V)
# [30] = biological target: HESX1 (Homo sapiens, UniProt Q9UBX0 95-180, F115L)
# [31] = biological target: VAX1 (Homo sapiens, UniProt Q5SQQ9 86-172, T142I)
# [32] = biological target: T6, PAX4 (Homo sapiens, UniProt O43316 9-242, R227W)
# T6 sequence: T1 sequence with K192R, R219W
# [33] = biological target: HOXA7 (Homo sapiens, UniProt P31268 116-202, W177C)
# [34] = biological target: HOXA4 (Homo sapiens, UniProt Q00056 201-287, W262F)
# [35] = biological target: ALX3 (Homo sapiens, UniProt O95076 139-225, N203S)
# [36] = biological target: PRRX1 (Homo sapiens, UniProt P54821 80-166)
# [37] = biological target: HOXB6 (Homo sapiens, UniProt P17509 132-218)
# [38] = biological target: HOXC9 (Homo sapiens, UniProt P31274 178-260)
# [39] = biological target: T7, VENTX (Homo sapiens, UniProt O95231 78-163, R121Q)
# T7 sequence: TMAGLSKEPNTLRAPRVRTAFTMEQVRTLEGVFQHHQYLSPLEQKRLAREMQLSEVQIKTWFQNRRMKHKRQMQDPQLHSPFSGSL
# [40] = biological target: T8, VENTX (Homo sapiens, UniProt O95231 78-163, Y115F)
# T8 sequence: T7 sequence with Y38F, Q44R
# Sequence of HOXC10 (Homo sapiens, UniProt Q9NYD6 254-340, K271E) (Q9NYD6 254-340 K271E): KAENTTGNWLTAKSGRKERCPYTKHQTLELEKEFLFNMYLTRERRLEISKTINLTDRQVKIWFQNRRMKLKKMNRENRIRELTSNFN
# Sequence of HOXB9 (Homo sapiens, UniProt P17482 171-250, T197M) (P17482 171-250 T197M): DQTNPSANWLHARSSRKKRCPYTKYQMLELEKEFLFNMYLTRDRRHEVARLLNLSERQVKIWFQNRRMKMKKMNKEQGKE
# Sequence of HOXC9 (Homo sapiens, UniProt P31274 178-260, K195R) (P31274 178-260 K195R): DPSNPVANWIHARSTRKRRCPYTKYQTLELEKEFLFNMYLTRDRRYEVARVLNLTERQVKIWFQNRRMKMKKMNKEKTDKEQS
# Sequence of HOXA7 (Homo sapiens, UniProt P31268 116-202, W177C) (P31268 116-202 W177C): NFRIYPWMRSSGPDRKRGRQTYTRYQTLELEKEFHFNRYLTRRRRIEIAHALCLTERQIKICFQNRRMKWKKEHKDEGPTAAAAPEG
# Sequence of HOXC9 (Homo sapiens, UniProt P31274 178-260, R222W) (P31274 178-260 R222W): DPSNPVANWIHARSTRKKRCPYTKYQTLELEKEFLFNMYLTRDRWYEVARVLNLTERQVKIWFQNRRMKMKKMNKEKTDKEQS
# Sequence of HOXA7 (Homo sapiens, UniProt P31268 116-202) (P31268 116-202): as the sequence (P31268 116-202 W177C) above, with C62W counted along it
# Sequence of HOXB6 (Homo sapiens, UniProt P17509 132-218, K202E) (P17509 132-218 K202E): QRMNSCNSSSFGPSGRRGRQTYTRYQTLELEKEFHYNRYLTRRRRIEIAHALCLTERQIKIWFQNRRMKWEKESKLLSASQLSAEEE
# Sequence of HOXB6 (Homo sapiens, UniProt P17509 132-218) (P17509 132-218): as the sequence (P17509 132-218 K202E) above, with E71K counted along it
# Sequence of PRRX1 (Homo sapiens, UniProt P54821 80-166) (P54821 80-166): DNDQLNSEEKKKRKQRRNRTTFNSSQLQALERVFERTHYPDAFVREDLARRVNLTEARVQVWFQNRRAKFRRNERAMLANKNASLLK
# Sequence of PRRX1 (Homo sapiens, UniProt P54821 80-166, F113S) (P54821 80-166 F113S): as the sequence (P54821 80-166) above, with F34S counted along it
# Sequence of HESX1 (Homo sapiens, UniProt Q9UBX0 95-180, F115L) (Q9UBX0 95-180 F115L): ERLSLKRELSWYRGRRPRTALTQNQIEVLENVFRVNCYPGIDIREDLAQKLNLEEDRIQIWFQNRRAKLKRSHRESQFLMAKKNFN
# Sequence of HOXC10 (Homo sapiens, UniProt Q9NYD6 254-340) (Q9NYD6 254-340): as the sequence (Q9NYD6 254-340 K271E) above, with E18K counted along it
# Sequence of HOXA4 (Homo sapiens, UniProt Q00056 201-287, W262F) (Q00056 201-287 W262F): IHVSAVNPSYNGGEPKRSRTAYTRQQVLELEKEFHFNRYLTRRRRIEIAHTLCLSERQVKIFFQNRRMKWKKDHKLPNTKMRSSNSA
# Sequence of HOXC9 (Homo sapiens, UniProt P31274 178-260, R193K) (P31274 178-260 R193K): as the sequence (P31274 178-260 R222W) above, with R16K, W45R counted along it
# Sequence of ALX1 (Homo sapiens, UniProt Q15699 118-204, L144R) (Q15699 118-204 L144R): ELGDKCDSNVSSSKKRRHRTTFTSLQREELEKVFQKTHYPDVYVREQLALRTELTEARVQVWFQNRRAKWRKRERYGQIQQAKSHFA
# Sequence of ALX3 (Homo sapiens, UniProt O95076 139-225, N203S) (O95076 139-225 N203S): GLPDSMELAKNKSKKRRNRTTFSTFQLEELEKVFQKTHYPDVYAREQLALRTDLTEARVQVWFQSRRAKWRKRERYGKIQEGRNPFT
# Sequence of ALX4 (Homo sapiens, UniProt Q9H161 200-286, Q225E) (Q9H161 200-286 Q225E): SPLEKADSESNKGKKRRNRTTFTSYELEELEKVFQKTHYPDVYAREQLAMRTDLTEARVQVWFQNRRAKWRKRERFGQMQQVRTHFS
# Sequence of SHOX (O15266 103-189 R173C): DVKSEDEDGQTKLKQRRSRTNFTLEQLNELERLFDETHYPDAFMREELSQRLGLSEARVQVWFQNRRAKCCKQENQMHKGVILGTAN
# Sequence of HOXC9 (Homo sapiens, UniProt P31274 178-260) (P31274 178-260): as the sequence (P31274 178-260 R222W) above, with W45R counted along it
# Sequence of VAX1 (Q5SQQ9 86-172 T142I): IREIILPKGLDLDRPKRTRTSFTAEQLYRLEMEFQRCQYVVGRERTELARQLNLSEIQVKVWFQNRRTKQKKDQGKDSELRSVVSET
# Sequence of ALX4 (Homo sapiens, UniProt Q9H161 200-286) (Q9H161 200-286): as the sequence (Q9H161 200-286 Q225E) above, with E26Q counted along it
# Sequence of HESX1 (Homo sapiens, UniProt Q9UBX0 95-180, P111T) (Q9UBX0 95-180 P111T): as the sequence (Q9UBX0 95-180 F115L) above, with P17T, L21F counted along it
# Sequence of HOXD13 (P35453 263-343 T313R): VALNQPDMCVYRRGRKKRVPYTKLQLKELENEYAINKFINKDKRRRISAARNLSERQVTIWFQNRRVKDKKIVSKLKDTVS
# Sequence of HESX1 (Homo sapiens, UniProt Q9UBX0 95-180, R109Q) (Q9UBX0 95-180 R109Q): as the sequence (Q9UBX0 95-180 F115L) above, with R15Q, L21F counted along it
# Sequence of ALX3 (Homo sapiens, UniProt O95076 139-225) (O95076 139-225): as the sequence (O95076 139-225 N203S) above, with S65N counted along it
# Sequence of HOXA4 (Homo sapiens, UniProt Q00056 201-287, R217L) (Q00056 201-287 R217L): as the sequence (Q00056 201-287 W262F) above, with R17L, F62W counted along it
# Sequence of ALX3 (Homo sapiens, UniProt O95076 139-225, N203Q) (O95076 139-225 N203Q): as the sequence (O95076 139-225 N203S) above, with S65Q counted along it
# Sequence of ALX3 (Homo sapiens, UniProt O95076 139-225, L168V) (O95076 139-225 L168V): as the sequence (O95076 139-225 N203S) above, with L30V, S65N counted along it
# Sequence of ALX1 (Homo sapiens, UniProt Q15699 118-204, L144V) (Q15699 118-204 L144V): as the sequence (Q15699 118-204 L144R) above, with R27V counted along it
# Sequence of ALX3 (Homo sapiens, UniProt O95076 139-225, L168Q) (O95076 139-225 L168Q): as the sequence (O95076 139-225 N203S) above, with L30Q, S65N counted along it
# Sequence of HOXB4 (P17483 148-234 V174I): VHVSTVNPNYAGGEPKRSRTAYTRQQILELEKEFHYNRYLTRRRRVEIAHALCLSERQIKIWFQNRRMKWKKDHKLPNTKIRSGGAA
# Sequence of HOXB9 (Homo sapiens, UniProt P17482 171-250, R186Q) (P17482 171-250 R186Q): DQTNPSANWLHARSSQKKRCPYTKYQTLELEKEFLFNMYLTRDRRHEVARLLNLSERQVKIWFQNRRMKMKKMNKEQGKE
sequence,measurement,setting,value
ATTAATAA,binding signal,[1],"10.1 upbm affinity estimate (log intensity, higher = more binding, comparable within an allelic series)"
same,binding signal,[2],"12.6 upbm affinity estimate (log intensity, higher = more binding, comparable within an allelic series)"
same,binding signal,[3],"11.2 upbm affinity estimate (log intensity, higher = more binding, comparable within an allelic series)"
same,binding signal,[4],"12.2 upbm affinity estimate (log intensity, higher = more binding, comparable within an allelic series)"
same,binding signal,[5],"13.5 upbm affinity estimate (log intensity, higher = more binding, comparable within an allelic series)"
same,binding signal,[6],"11.7 upbm affinity estimate (log intensity, higher = more binding, comparable within an allelic series)"
same,binding signal,[7],"11.2 upbm affinity estimate (log intensity, higher = more binding, comparable within an allelic series)"
same,binding signal,[8],"12.1 upbm affinity estimate (log intensity, higher = more binding, comparable within an allelic series)"
same,binding signal,[9],"10.1 upbm affinity estimate (log intensity, higher = more binding, comparable within an allelic series)"
same,binding signal,[10],"12.8 upbm affinity estimate (log intensity, higher = more binding, comparable within an allelic series)"
same,binding signal,[11],"12 upbm affinity estimate (log intensity, higher = more binding, comparable within an allelic series)"
same,binding signal,[12],"13.6 upbm affinity estimate (log intensity, higher = more binding, comparable within an allelic series)"
same,binding signal,[13],"11.4 upbm affinity estimate (log intensity, higher = more binding, comparable within an allelic series)"
same,binding signal,[14],"8.66 upbm affinity estimate (log intensity, higher = more binding, comparable within an allelic series)"
same,binding signal,[15],"10.8 upbm affinity estimate (log intensity, higher = more binding, comparable within an allelic series)"
same,binding signal,[16],"11.9 upbm affinity estimate (log intensity, higher = more binding, comparable within an allelic series)"
same,binding signal,[17],"9.26 upbm affinity estimate (log intensity, higher = more binding, comparable within an allelic series)"
same,binding signal,[18],"12.5 upbm affinity estimate (log intensity, higher = more binding, comparable within an allelic series)"
same,binding signal,[19],"11.2 upbm affinity estimate (log intensity, higher = more binding, comparable within an allelic series)"
same,binding signal,[20],"10.7 upbm affinity estimate (log intensity, higher = more binding, comparable within an allelic series)"
same,binding signal,[21],"11.8 upbm affinity estimate (log intensity, higher = more binding, comparable within an allelic series)"
same,binding signal,[22],"12.2 upbm affinity estimate (log intensity, higher = more binding, comparable within an allelic series)"
same,binding signal,[23],"11 upbm affinity estimate (log intensity, higher = more binding, comparable within an allelic series)"
same,binding signal,[24],"8.97 upbm affinity estimate (log intensity, higher = more binding, comparable within an allelic series)"
same,binding signal,[25],"10.2 upbm affinity estimate (log intensity, higher = more binding, comparable within an allelic series)"
same,binding signal,[26],"10.2 upbm affinity estimate (log intensity, higher = more binding, comparable within an allelic series)"
same,binding signal,[27],"11.4 upbm affinity estimate (log intensity, higher = more binding, comparable within an allelic series)"
same,binding signal,[28],"11.2 upbm affinity estimate (log intensity, higher = more binding, comparable within an allelic series)"
same,binding signal,[29],"9.99 upbm affinity estimate (log intensity, higher = more binding, comparable within an allelic series)"
same,binding signal,[30],"8.16 upbm affinity estimate (log intensity, higher = more binding, comparable within an allelic series)"
same,binding signal,[31],"12.3 upbm affinity estimate (log intensity, higher = more binding, comparable within an allelic series)"
same,binding signal,[32],"11 upbm affinity estimate (log intensity, higher = more binding, comparable within an allelic series)"
same,binding signal,[33],"9.01 upbm affinity estimate (log intensity, higher = more binding, comparable within an allelic series)"
same,binding signal,[34],"11.4 upbm affinity estimate (log intensity, higher = more binding, comparable within an allelic series)"
same,binding signal,[35],"8.71 upbm affinity estimate (log intensity, higher = more binding, comparable within an allelic series)"
same,binding signal,[36],"13.2 upbm affinity estimate (log intensity, higher = more binding, comparable within an allelic series)"
same,binding signal,[37],"11.7 upbm affinity estimate (log intensity, higher = more binding, comparable within an allelic series)"
ATTATTAC,binding signal,[1],"10 upbm affinity estimate (log intensity, higher = more binding, comparable within an allelic series)"
same,binding signal,[2],"12.5 upbm affinity estimate (log intensity, higher = more binding, comparable within an allelic series)"
same,binding signal,[3],"11.2 upbm affinity estimate (log intensity, higher = more binding, comparable within an allelic series)"
same,binding signal,[4],"12.1 upbm affinity estimate (log intensity, higher = more binding, comparable within an allelic series)"
same,binding signal,[9],"10 upbm affinity estimate (log intensity, higher = more binding, comparable within an allelic series)"
same,binding signal,[38],"12.6 upbm affinity estimate (log intensity, higher = more binding, comparable within an allelic series)"
same,binding signal,[18],"12.5 upbm affinity estimate (log intensity, higher = more binding, comparable within an allelic series)"
same,binding signal,[21],"11.6 upbm affinity estimate (log intensity, higher = more binding, comparable within an allelic series)"
same,binding signal,[28],"11 upbm affinity estimate (log intensity, higher = more binding, comparable within an allelic series)"
same,binding signal,[33],"8.99 upbm affinity estimate (log intensity, higher = more binding, comparable within an allelic series)"
same,binding signal,[37],"11.7 upbm affinity estimate (log intensity, higher = more binding, comparable within an allelic series)"
ATTATAAT,binding signal,[1],"10.2 upbm affinity estimate (log intensity, higher = more binding, comparable within an allelic series)"
same,binding signal,[2],"12.5 upbm affinity estimate (log intensity, higher = more binding, comparable within an allelic series)"
same,binding signal,[3],"11.3 upbm affinity estimate (log intensity, higher = more binding, comparable within an allelic series)"
same,binding signal,[6],"11.8 upbm affinity estimate (log intensity, higher = more binding, comparable within an allelic series)"
same,binding signal,[7],"11.3 upbm affinity estimate (log intensity, higher = more binding, comparable within an allelic series)"
same,binding signal,[8],"12.2 upbm affinity estimate (log intensity, higher = more binding, comparable within an allelic series)"
same,binding signal,[9],"10.1 upbm affinity estimate (log intensity, higher = more binding, comparable within an allelic series)"
same,binding signal,[16],"12 upbm affinity estimate (log intensity, higher = more binding, comparable within an allelic series)"
same,binding signal,[20],"10.8 upbm affinity estimate (log intensity, higher = more binding, comparable within an allelic series)"
same,binding signal,[21],"11.8 upbm affinity estimate (log intensity, higher = more binding, comparable within an allelic series)"
same,binding signal,[23],"11.1 upbm affinity estimate (log intensity, higher = more binding, comparable within an allelic series)"
same,binding signal,[28],"11.1 upbm affinity estimate (log intensity, higher = more binding, comparable within an allelic series)"
same,binding signal,[30],"7.83 upbm affinity estimate (log intensity, higher = more binding, comparable within an allelic series)"
same,binding signal,[32],"11 upbm affinity estimate (log intensity, higher = more binding, comparable within an allelic series)"
same,binding signal,[33],"8.94 upbm affinity estimate (log intensity, higher = more binding, comparable within an allelic series)"
same,binding signal,[34],"11.4 upbm affinity estimate (log intensity, higher = more binding, comparable within an allelic series)"
same,binding signal,[36],"13.3 upbm affinity estimate (log intensity, higher = more binding, comparable within an allelic series)"
same,binding signal,[37],"11.8 upbm affinity estimate (log intensity, higher = more binding, comparable within an allelic series)"
ATAATCGG,binding signal,[39],"10.6 upbm affinity estimate (log intensity, higher = more binding, comparable within an allelic series)"
same,binding signal,[40],"10.7 upbm affinity estimate (log intensity, higher = more binding, comparable within an allelic series)"
